Test results from the supplement of paper PMC6555819.

How the values were obtained:
Experiment in all cases: PBM binding z-score (relative to random genomic background probes); higher = stronger binding; sequences stand for … in GC…GCGATTGACAGCGTAGAATGAAGG
[1] = test system: PPARg:RXRa DBDmut IVT, anti-RXR (DBD mutation: RXRa K156A/R161A, NR concentration 270 nM, RXRa partner concentration 90 nM)
In short: (§1)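 On custom Agilent 4×180K arrays, double-stranded probes with 34-nt variable regions carried direct-repeat seeds, single-nucleotide variants, half-site ablations or random human genomic background. Ligand-free nuclear receptor dimers were applied for 1 h, and binding was read with antibodies against each partner (one per run). Binding z-scores come from regression-normalized fluorescence, with the random background probes as reference.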

[2] = test system: PPARg:RXRa IVT, anti-PPARg (NR concentration 270 nM, RXRa partner concentration 90 nM)
In short: as §1

[3] = test system: PPARg DBDmut:RXRa IVT, anti-PPARg (DBD mutation: PPARg1 K132A/R137A, NR concentration 270 nM, RXRa partner concentration 90 nM)
In short: as §1

[4] = test system: PPARg DBDmut IVT, anti-PPARg (DBD mutation: PPARg1 K132A/R137A, NR concentration 270 nM)
In short: as §1

[5] = test system: PPARg homodimer (NR concentration 180 nM)
In short: as §1

[6] = test system: PXR:RXRa (NR concentration 270 nM, RXRa partner concentration 90 nM)
In short: as §1

[7] = test system: PXR homodimer (NR concentration 270 nM)
In short: as §1

[8] = test system: RARa:RXR (NR concentration 270 nM, RXRa partner concentration 90 nM)
In short: as §1

[9] = test system: RARa homodimer (NR concentration 270 nM)
In short: as §1

[10] = test system: RARb:RXRa (NR concentration 270 nM, RXRa partner concentration 90 nM)
In short: as §1

[11] = test system: RARb homodimer (NR concentration 270 nM)
In short: as §1

[12] = test system: RARg:RXRa (NR concentration 270 nM, RXRa partner concentration 90 nM)
In short: as §1

[13] = test system: RARg homodimer (NR concentration 270 nM)
In short: as §1

[14] = test system: RXRa DBDmut IVT, anti-RXR (DBD mutation: RXRa K156A/R161A, NR concentration 90 nM)
In short: as §1

[15] = test system: RXRa homodimer (NR concentration 180 nM)
In short: as §1

[16] = test system: THRa:RXRa (NR concentration 90 nM, RXRa partner concentration 90 nM)
In short: as §1

[17] = test system: THRa homodimer (NR concentration 90 nM)
In short: as §1

[18] = test system: VDR homodimer (NR concentration 270 nM)
In short: as §1

Sequence | PBM binding z-score [1] | PBM binding z-score [2] | PBM binding z-score [3] | PBM binding z-score [4] | PBM binding z-score [5] | PBM binding z-score [6] | PBM binding z-score [7] | PBM binding z-score [8] | PBM binding z-score [9] | PBM binding z-score [10] | PBM binding z-score [11] | PBM binding z-score [12] | PBM binding z-score [13] | PBM binding z-score [14] | PBM binding z-score [15] | PBM binding z-score [16] | PBM binding z-score [17] | PBM binding z-score [18]
CCTTTCGGGTCACTGACAGGTTATAGCATTTGGA | 3.4 | 3.43 | 0.931 | 0.0693 | 2.97 | 3.79 | 0.121 | 4.74 | 0.858 | 4.04 | 3.44 | 5.76 | 4.91 | 2.55 | 5.16 | 4.17 | 2.95 | 1.19
TCTTGTAGATCAAGCAGGGTAAGAAAGCCTGAGT | 1.7 | 0.481 | -0.108 | -0.000734 | -0.854 | 0.136 | -0.0302 | 0.246 | -0.676 | -0.148 | -0.297 | -0.27 | -0.38 | 0.436 | -0.147 | 1.2 | -0.451 | 0.209
CGAACTAGGTCATCCAGTACAGTGAATACATTGA | 8.25 | 8.35 | 2.09 | 1.3 | 1.76 | 2.09 | 1.66 | 2.26 | 0.426 | 3.78 | 3.05 | 3.9 | 4.84 | 2.61 | 2.78 | 3.04 | 1.43 | 2.24
TCTAGTAGGTTAGTCGGGGCATTCAGCCAACATA | 4.91 | 4.13 | 0.243 | 0.851 | 1.41 | 0.733 | 0.807 | 0.939 | 0.282 | 0.996 | 1.04 | 0.36 | 0.358 | 1.33 | 0.381 | 1.4 | 0.765 | 1.14
CCAGACAGGTAAGAAGGTAACTCAGCCTCGATTA | 0.139 | -0.122 | -0.475 | -0.368 | 0.961 | 0.129 | 0.112 | 0.274 | 0.51 | 0.0631 | -0.0494 | 0.201 | 0.207 | -0.00945 | 0.0209 | 0.0122 | 0.113 | -0.0609
TGAATGAGGTTAAAGATCAGGGAACGTGGCGTCG | 2.04 | 3.27 | 0.612 | 0.495 | 1.15 | 1.99 | 0.0833 | 3.37 | 0.135 | 1.97 | 0.677 | 2.23 | 1.12 | 1.61 | 3.81 | 2.5 | 0.44 | 0.484
TCGAGTAGGTTAGTCGGGGCATTCAGCCAACATA | 2.04 | 1.69 | -0.526 | -0.18 | -0.242 | -0.0448 | -0.488 | 0.00411 | -0.698 | 0.351 | 0.309 | -0.257 | -0.115 | 0.217 | -0.227 | 0.885 | -0.0985 | 0.0153
CCTACTGGGCCACAGGTCATTGATTCCAATGCTC | 4.78 | 5.99 | -0.262 | -0.356 | 1.06 | 1.75 | 0.334 | 2.03 | -0.37 | 2.26 | 2.48 | 2.14 | 1.94 | 0.14 | 2.23 | 1.54 | 0.651 | 1.13
ATCTCTAGGTAAGACTCAGTTCAATGAAGAACGC | 1.88 | 1.16 | 1.2 | 1.44 | 1.39 | 2.1 | 2.69 | 1.34 | 1.4 | 0.797 | 0.915 | 0.919 | 0.623 | 0.822 | 0.539 | 1.29 | 0.873 | 2.32
GCATATAGGTAATACAAGGTGAATGTCCGATTGT | 4.28 | 3.39 | 1.78 | 0.61 | 0.903 | 0.286 | 0.012 | 0.602 | 0.84 | 0.305 | 0.685 | 0.413 | 0.66 | 0.0909 | 0.689 | 4.18 | 0.928 | -0.178
GCGACTGGGGCAAAGCAGGTTGCCATAAGGTTGG | 4.34 | 3.1 | -0.486 | -0.871 | -0.00419 | -0.373 | -0.521 | -0.163 | -0.719 | 0.412 | 0.156 | 0.0303 | 0.101 | -0.48 | -0.0833 | 1.59 | -0.471 | -0.513
TCATATAGGTAAACAGGTGAAATTCCGTAAGTTA | 4.59 | 4.41 | 1.27 | 1.49 | 1.3 | 1.03 | 0.625 | 1.67 | 2.19 | 0.689 | 0.605 | 0.589 | 0.48 | 1.58 | 1.07 | 0.752 | 0.651 | 0.614
ATATGTAGGTTTTCGGGTCATTCAGTTTGCGCAT | 5.6 | 5.42 | 1.9 | 1.31 | 2.39 | 4.14 | 8.75 | 3.74 | 1.72 | 2.17 | 2.88 | 2.43 | 1.72 | 1.88 | 3.57 | 3.89 | 4.22 | 4.55
GCTAGCAGGCCATTGGGGTCACTCAATGACGGGC | 0.93 | 2.42 | -0.918 | -0.85 | 1.48 | 5.48 | 8.59 | 5.19 | -0.69 | 3.01 | 3.44 | 3.98 | 3.1 | 0.8 | 4.7 | 3.84 | 2.39 | 4.55
CGTCAAAGTTCAAGGTAACATAACAGAAAGCAGC | 0.0346 | 2.06 | 0.987 | 0.494 | 2.78 | 4.26 | 2.87 | 3.65 | 1.23 | 5.13 | 3.84 | 5.43 | 6.33 | 4.63 | 4.69 | 2.92 | 1.05 | 2.9
